sPLA2-III inh – human group III sPLA2 inhibitors, primary screen, biochemical, QFRET, BODIPY PC-A2 liposome substrate; QFRET BODIPY PC-A2 liposome hydrolysis, fluorescence; inhibition, % at 12.2 µM; AID 743126, 2013; Group 3 secretory phospholipase A2 (Homo sapiens), Q9NZ20; hit rate 0.56% among 370,000;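 active means inhibition above mean plus 3 SD of compounds lying within the high and low control bounds, cut at about 19% in these data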;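 further: 0% = median of test compound wells and 100% = no enzyme DMSO wells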
Target sequence (Q9NZ20 whole entry, looked up): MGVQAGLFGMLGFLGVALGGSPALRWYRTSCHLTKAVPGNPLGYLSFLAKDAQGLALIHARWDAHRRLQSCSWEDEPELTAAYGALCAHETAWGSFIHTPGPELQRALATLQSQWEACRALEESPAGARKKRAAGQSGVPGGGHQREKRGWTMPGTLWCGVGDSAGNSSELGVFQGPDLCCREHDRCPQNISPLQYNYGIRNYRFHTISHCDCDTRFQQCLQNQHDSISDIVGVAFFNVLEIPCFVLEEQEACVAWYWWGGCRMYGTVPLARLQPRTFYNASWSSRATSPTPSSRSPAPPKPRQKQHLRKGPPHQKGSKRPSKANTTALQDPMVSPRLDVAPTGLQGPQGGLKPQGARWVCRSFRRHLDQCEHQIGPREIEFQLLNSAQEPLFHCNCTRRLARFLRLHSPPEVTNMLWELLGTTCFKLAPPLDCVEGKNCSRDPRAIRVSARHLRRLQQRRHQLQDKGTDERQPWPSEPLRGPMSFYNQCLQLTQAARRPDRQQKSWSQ
PLCb3 inh – human PLC-beta3 inhibitors, primary screen, biochemical, fluorescence; 1-phosphatidylinositol 4,5-bisphosphate phosphodiesterase beta-3 (Homo sapiens), Q01970; Purified PLC-beta3, fluorogenic substrate; inhibition, % at 12.2 µM; hit rate 0.18% among 370,000; AID 720704, 2013; in the data active means inhibition above about 11%;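 further: 0% = median of compound wells on plate and 100% = full blocker control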
DAGLB inhibitor – DAGLB lipase inhibitors, primary screen, biochemical, fluorescence, HTS. Diacylglycerol lipase-beta (Homo sapiens), Q8NCG7. HEK293T DAGLB membrane lysate, EnzChek fluorogenic substrate. inhibition, % at 5.17 µM. hit rate 0.059% among 340,000. AID 504411, 2011; in the data active means inhibition above about 34%;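 further: 0% = enzyme with vehicle and 100% = wells lacking enzyme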
PLCg1 inh – PLC-gamma1 enzyme inhibitors, primary screen, biochemical, fluorescence, purified enzyme; AID 720700, 2013; inhibition, % at 12.2 µM; hit rate 0.84% among 370,000; fluorogenic substrate; 1-phosphatidylinositol 4,5-bisphosphate phosphodiesterase gamma-1 (Homo sapiens), P19174
PLCgamma1 ctr – PLC-gamma1 enzyme inhibitors, counter-screen for PLC-beta3 inhibitor project, biochemical, fluorescence; shares compounds with PLCg1 inh; purified PLC-gamma1, fluorogenic substrate; inhibition, % at 12.3 µM; hit rate 3.1% among 3,300; AID 743258, 2014
PLCbeta3 conf – PLC-beta3 inhibitor confirmation, biochemical, fluorescence, purified enzyme | inhibition, % at 12.3 µM | AID 743261, 2014 | hit rate 1% among 3,300 | fluorogenic substrate fluorescence | shares compounds with PLCg1 inh; in the data active means inhibition above about 11%
Numbers without * were called inactive; / = no result shown; ! = not active in a repeat. The list is not random: actives were taken first. Their share in the collection is about 1.5%. Unless noted, no stated cut-off is given here; in the data, active means inhibition above about 9.5%; inactive means the rest.

SMILES	sPLA2-III inh	PLCb3 inh	DAGLB inhibitor	PLCg1 inh	PLCgamma1 ctr	PLCbeta3 conf
O=C(C[n+]1cc(-c2ccccc2)n2c1CCC2)Nc1nc(-c2ccccc2)cs1	-8.5	6.0	0.3	4.4	/	/
CCOC(=O)NCc1ccc(S(=O)(=O)Nc2ccc(C)cc2)cc1	-7.8	4.2	-3.6	12.9*	-7.4	-3.6
CN1C(=O)C(O)(CC(=O)/C=C/c2ccco2)c2cc(Br)ccc21 (stereo not drawn)	-1.5	-3.3	-1.5	-0.4	/	/
Cc1ccc(NC(=S)N/C(=N/S(=O)(=O)c2ccccc2)c2ccccc2)cc1	3.7	-2.0	-3.4	16.5*!	-4.1	-0.9
CN(Cc1ccccc1)S(=O)(=O)c1ccc(NC(=O)C2CCCCC2C(=O)O)cc1 (stereo not drawn)	1.2	-8.5	1.5	2.8	/	/
CC(Sc1nnc(C2CC2)n1N)C(=O)NC1CCCCC1C (stereo not drawn)	0.0	2.6	0.9	9.9*	-3.7	1.2
O=C(N1CCC(C(O)(c2ccccc2)c2ccccc2)CC1)n1ncc(C(O)(c2ccccc2)c2ccccc2)n1	-12.4	0.2	/	0.5	/	/
Cc1ncc([N+](=O)[O-])n1CCOC(=O)c1ccccc1	3.3	12.5*	0.6	10.1*	-3.3	0.5
CCOc1ccc(-n2c(SCC(=O)Nc3cccc4ccccc34)nnc2-c2ccco2)cc1	-11.4	1.1	/	0.7	/	/
COc1ccc(OCCn2cc(/C(N)=N/O)c3ccccc32)cc1	-25.4	10.9*	3.5	9.5	8.5	1.6
O=Cc1c[nH]c2ncccc12	17.6	-7.0	-2.2	10.2*	-5.1	-2.5
CCOc1ccc2nc(SCC(=O)NCc3ccc4c(c3)OCO4)[nH]c2c1	-8.7	6.0	3.2	13.2*	0.4	-18.5
Cn1c(SCC(=O)Nc2ccc(S(=O)(=O)Nc3nccs3)cc2)nc2sc3c(c2c1=O)CCCC3	-20.3	-1.1	/	0.9	/	/
c1ccc(Nc2cc(Nc3ccccc3)[nH]n2)cc1	0.7	5.4	3.0	21.5*	2.9	3.1
CC1Oc2ccccc2N(CC(=O)Nc2ccc3c(c2)OCCO3)C1=O (stereo not drawn)	0.0	8.5	0.0	11.3*	-4.0	0.6
O=C(Nc1ccc(Cl)cc1Cl)NC1CCCC1	1.7	2.0	-3.5	-1.4	/	/
Cc1cccc(NC(=O)N2CCC(N(C)CCC(C)C)CC2)c1	7.9	0.8	/	1.1	/	/
COC(=O)c1cc(S(=O)(=O)N2CCN(c3ccccc3Cl)CC2)cn1C	-5.4	-3.7	/	-2.5	/	/
Cn1c2c(c(O)c(-c3ccccc3)c1=O)C(=O)CC(C)(C)C2	17.6	-15.5	0.1	-6.7	/	/
FC(F)(F)c1ccccc1N/N=C/c1cccnc1	5.6	-2.8	-3.3	10.4*	0.6	-1.9
CN1CC=C(c2ccccc2)N(c2ccccc2)C1=O	4.2	11.8*	/	4.1	-7.4	-2.2
COC(=O)c1cc(C)nc2c1C(=O)C(=O)C=C2N1CCOCC1	-1.7	-2.3	-18.5	13.7*	48.9*	10.8*
O=C(Nc1ccccc1F)O[C@@H]1CC[C@@]23CCCN2C(=O)CCC[C@H]3C1	-1.0	1.4	/	-3.6	/	/
Clc1ccc([C@H]2OC[C@@]3(CNCCN4CCOCC4)CS[C@H](c4ccc(Cl)cc4)N23)cc1	5.5	4.1	/	0.7	/	/
Cc1c(C(=O)O)sc2ncn(C)c(=O)c12	6.9	6.6	0.3	14.0*	-6.7	-5.8
CC(CCN1CCC(C(O)(c2ccccc2)c2ccccc2)CC1)Oc1ccc(C#N)cc1F (stereo not drawn)	-11.7	6.0	/	8.0	/	/
